Source: PubChem BioAssay (National Center for Advancing Translational Sciences (NCATS))
KDM5B inh: blocks human KDM5B histone demethylase activity; 220,000 compounds, 2.6% hits; Potency, µM (titrated, usually from 57.7 µM), most hits filed as inhibitors; Q9UGL1; KDM5B demethylase, FDH-coupled NADH fluorescence (FDH is formaldehyde dehydrogenase); AID 1347165; active means well fitted inhibition curve with a large enough effect; further: 0% is about no effect; nearly all actives have a fitted effect of over 70% in size
Target sequence (Q9UGL1 whole entry, looked up): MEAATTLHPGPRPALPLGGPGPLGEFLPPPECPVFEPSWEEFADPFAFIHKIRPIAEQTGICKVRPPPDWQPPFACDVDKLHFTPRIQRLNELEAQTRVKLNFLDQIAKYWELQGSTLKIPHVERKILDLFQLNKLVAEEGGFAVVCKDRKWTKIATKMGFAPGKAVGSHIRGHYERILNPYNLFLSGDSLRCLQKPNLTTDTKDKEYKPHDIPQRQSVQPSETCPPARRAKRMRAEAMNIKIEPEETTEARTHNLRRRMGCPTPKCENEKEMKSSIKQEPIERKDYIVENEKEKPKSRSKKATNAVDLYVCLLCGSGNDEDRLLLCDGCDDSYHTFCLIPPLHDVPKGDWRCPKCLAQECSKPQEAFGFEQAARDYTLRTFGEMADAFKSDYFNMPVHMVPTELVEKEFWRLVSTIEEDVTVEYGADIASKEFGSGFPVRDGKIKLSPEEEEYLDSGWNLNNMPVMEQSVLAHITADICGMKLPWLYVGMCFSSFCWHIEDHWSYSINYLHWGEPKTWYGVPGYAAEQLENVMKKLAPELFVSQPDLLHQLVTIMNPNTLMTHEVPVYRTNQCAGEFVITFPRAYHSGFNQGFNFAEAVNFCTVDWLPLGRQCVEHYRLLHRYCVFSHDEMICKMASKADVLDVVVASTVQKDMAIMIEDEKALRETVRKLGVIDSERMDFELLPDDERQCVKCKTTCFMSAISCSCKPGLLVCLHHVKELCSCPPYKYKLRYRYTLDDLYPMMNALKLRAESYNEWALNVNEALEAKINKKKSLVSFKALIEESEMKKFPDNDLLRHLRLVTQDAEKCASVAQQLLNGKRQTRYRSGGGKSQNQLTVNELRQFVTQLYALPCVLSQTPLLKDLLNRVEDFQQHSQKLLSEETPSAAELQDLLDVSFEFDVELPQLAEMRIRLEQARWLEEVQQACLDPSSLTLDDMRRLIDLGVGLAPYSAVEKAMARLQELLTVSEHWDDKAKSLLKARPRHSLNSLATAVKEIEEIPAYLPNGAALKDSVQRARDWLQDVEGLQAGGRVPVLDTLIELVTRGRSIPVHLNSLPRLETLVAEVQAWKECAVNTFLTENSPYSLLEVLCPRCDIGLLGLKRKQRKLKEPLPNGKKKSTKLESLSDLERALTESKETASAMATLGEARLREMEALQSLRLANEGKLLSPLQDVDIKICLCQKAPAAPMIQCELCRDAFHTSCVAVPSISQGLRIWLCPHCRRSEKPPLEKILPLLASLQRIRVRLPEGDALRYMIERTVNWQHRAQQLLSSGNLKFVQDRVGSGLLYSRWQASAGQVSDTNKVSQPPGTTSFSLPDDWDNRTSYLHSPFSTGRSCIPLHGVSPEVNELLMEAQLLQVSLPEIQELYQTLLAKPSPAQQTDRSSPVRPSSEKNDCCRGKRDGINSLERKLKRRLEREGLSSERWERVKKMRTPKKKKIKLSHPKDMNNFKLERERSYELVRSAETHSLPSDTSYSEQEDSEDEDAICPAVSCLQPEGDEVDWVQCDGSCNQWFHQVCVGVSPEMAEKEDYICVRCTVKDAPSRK
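Measured: NADH fluorescence change, 30 min, RT. System: KDM5BΔAP 200 nM final, H3K4me3 peptide, α-KG, Fe(II), ascorbate, NAD⁺ plus FDH, pH 7.5 HEPES. Compounds: titrated, 10 min pre-incubation with enzyme.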
The depositor's hits bear a star; i = inactive. This excerpt belongs to a sample that is enriched for hits. Potency means the concentration at half of the fitted maximal effect.

SMILES	KDM5B inh
CCC(=O)Nc1sc2c(c1C#N)CC(C)CC2 (centres undefined)	i
COc1ccc(C(=O)NCc2nnc3ccc(-c4ccc(C)c(C)c4)nn23)cc1F	32µM*
Cc1nc(N2CCOCC2)cc(N2CCN(C(=O)c3cccc(C(F)(F)F)c3)CC2)n1	i
O=C(O)C1CCc2nnc(C3CCCN(C(=O)c4ccccc4)C3)n21 (centres undefined)	i
CN1C(=O)c2cccn2CC1CNC(=O)c1cc(CN2CCOCC2)on1 (centres undefined)	i
Cc1ccccc1NC(=O)C1CCCN(c2cnc3ccccc3n2)C1 (centres undefined)	i
CCOc1cccc2cc(-c3csc(Nc4cccc(C(F)(F)F)c4)n3)c(=O)oc12	i
Cc1cc(OCC(=O)NCc2ccc(-c3nc4ncccc4o3)cc2)ccc1Cl	i
O=C(NCc1ccccc1)N1CCC(Cc2nc(C3CC3)n[nH]2)C1 (centres undefined)	i
Cc1ccc(CN2CCc3nc(C4CC4)nc(-c4ccc(O)cc4)c3CC2)cc1	i
COc1ccc(CC2CN(Cc3cccc(-n4cccn4)c3)CCO2)cc1 (centres undefined)	i
Cc1csc(CNC(=O)N(C)Cc2ccc3c(c2)OCO3)n1	i
COCCn1cnc2ccc(-c3ccc(F)c(Cl)c3)nc2c1=O	32µM*
O=C(C1CCc2ncc(-c3ccsc3)n2C1)N1CCN(c2ccccn2)CC1 (centres undefined)	25µM*
Cc1cc(C[C@@H]2COC[C@@H]2NC(=O)c2cc(CC(C)C)nc(N)n2)on1	32µM*
O=C(c1ccccc1OCC1CCCN(Cc2ccc(F)cc2)C1)N1CCCCC1 (centres undefined)	i
COc1ccc2[nH]c3c(c2c1)CCNC31CCN(C(=O)c2ccc(C)nc2)CC1	i
CN1CCN(Cc2ccc(-c3cnc4c(OCc5ccccc5)nccn34)cc2)CC1	32µM*
CC(=O)c1cccc(NC(=O)CC2C=CCC2)c1 (centres undefined)	i
O=C(Nc1nn[nH]n1)c1cc(-c2ccccc2)nc2ccccc12	i
Cc1noc(C)c1S(=O)(=O)N1CCC[C@H](n2c(=O)n(C)c3cccnc32)C1	i
COc1ccc(C(=O)N2CC[C@@H](CC(=O)O)[C@@H](CCN3CCCCC3)C2)cc1	i
C[S+](=O)([O-])N1CCC2(CCN(Cc3cccs3)c3ccccc3O2)CC1	i
Clc1ccc(-c2cnc3n2C[C@H](CNCc2ccc4c(c2)OCO4)OC3)cc1	i
O=c1cc(-c2cccnc2)oc2c(NCc3ccccc3)nccc12	i
SMILES	KDM5B inh
O=C(Nc1ccc(-c2nc3ccccc3s2)cc1)C1CCN(C(=O)c2ccco2)CC1	i
O=C(O)c1ccc(CN2C[C@@H]3OCC(=O)N(Cc4cccnc4)[C@@H]3C2)cc1	i
Cc1ccc(-c2ccsc2C(=O)N2CCN(S(=O)(=O)c3ccc(F)c(F)c3)CC2)cc1	i
O=C(Nc1ccc(Cl)cc1Cl)N1CCc2[nH]c3ccc(F)cc3c2C1	32µM*
O=S1CCN(c2nc(C3CC3)nc3sc4c(c23)CCCC4)CC1	i
c1csc(CN2Cc3[nH]cnc3C[C@H]2c2nc(-c3ccncc3)no2)c1	28µM*
Cc1ccc(/C=C(/C#N)S(C)(=O)=O)c(C)c1	i
COc1ccccc1CC(=O)Nc1cnc(-c2cccnc2)nc1	i
N#Cc1cccc(-c2ccnc(N[C@H]3CO[C@H]4[C@@H]3OC[C@@H]4NC(=O)C3CCCCC3)n2)c1	35µM*
Cn1cc(CC(=O)N2CCCc3ncc(C(=O)Nc4cccnc4)cc32)c2ccccc21	i
CC(C)CNC(=O)c1cccc(NC(=O)C2CCCCC2)c1	i
Cn1nc(C(=O)N2CC[C@@](C)(O)[C@@H](O)C2)cc1-c1cccs1	i
NS(=O)(=O)c1ccc(NCS(=O)(=O)O)cc1	i
CCN(C(=O)c1cc2c(s1)CCCC2)C1CC1	i
Cc1nn2c(c1-c1ccccc1Oc1ccccc1)N(C(=O)Cc1ccccc1)CCC2	i
O=C(CCc1ncc(-c2ccccc2F)o1)NCCN1CCOCC1	i
CC(C)c1ccc(NC(=O)Cn2nc3ccc(S(=O)(=O)C(C)(C)C)nn3c2=O)cc1	i
O=c1cc(CN2CCN(S(=O)(=O)c3ccc(Cl)cc3)CC2)c2cc(Cl)c(O)cc2o1	i
O=C(CC1CCCC1)N1CCCC(Cc2nc(C3CCOCC3)no2)C1 (centres undefined)	i
COc1ccc(-c2nc(-c3c(C)noc3C)cc3cc(C(C)C)oc23)cn1	28µM*
O=C(CN1CCC(c2ccccc2)CC1)c1c[nH]c2ccccc12	i
COC(=O)c1c(C)[nH]c(-c2ccc(OC)cc2F)c1C1C(=O)Nc2ccccc21 (centres undefined)	i
Cc1noc(-c2ccn3c(CNC(=O)CCC4CCCC4)nnc3c2)n1	22µM*
CC(=O)N1CCN(S(=O)(=O)c2ccc(C)c3ncccc23)CC1	i
O=C(N[C@@H]1CCOC[C@H]1OCCO)c1cc(C2CC2)nc2ccccc12	28µM*
SMILES	KDM5B inh
COc1ccc(NC(=O)N2Cc3[nH]cnc3C[C@H]2c2nc(-c3ccncc3)no2)cc1	i
COc1ccc(-c2ccc(C#N)c(SCC(=O)NCCc3ccc(OC)c(OC)c3)n2)cc1	i
CC(C)c1nc(N2CCCCCC2)ncc1C(=O)O	28µM*
Cc1noc(-c2ccco2)c1C(=O)NCc1cccc(Cl)c1	i
COC(=O)c1ccc(COC(=O)/C=C/c2cccs2)o1	i
Cc1ccc(S(=O)(=O)N2CCCN(C)c3ccccc32)c(C)c1	i
C=C(C)CC1(Nc2ccccc2C)CCCCC1	i
CCCNc1nc2ccccc2nc1S(=O)(=O)Cc1ccc(Cl)cc1	i
Cn1c(=O)c2ccnn2c2ccc(C(=O)NCC3CCN(Cc4cccc(F)c4)CC3)cc21	28µM*
Cc1noc(C)c1-c1cc2c(cc(C)n2C)c(-c2cccc(CO)c2)n1	i
Cc1ccc(-c2nnc([C@H]3CCN(C(C)C)C3)o2)cc1	32µM*
COCC(=O)NC[C@@H]1C=C(C)[C@H](Cc2nc3ccc(F)cc3[nH]2)C[C@H]1C(C)C	i
Cc1ccc(CNCc2ccc(-c3ccccc3F)o2)cc1	i
C=CC[N+](C)(C)CC(=O)OC1CC2CCC1(C)C2(C)C (centres undefined)	i
Cn1nc(C2CCCNC2)c2c(C(=O)NC3CC3)cc(C3CC3)nc21 (centres undefined)	89µM*
Cc1cn2nc(C(=O)N3CCC(C(=O)NCc4ccccn4)CC3)cc2c(=O)[nH]1	i
COc1ccc(C(=O)N2CC[C@H](c3nnc(-c4ccccc4OC)o3)C2)cc1OC	i
O=C(C1CC1)N(Cc1ccc2c(c1)CN(S(=O)(=O)c1cc(F)ccc1F)CCO2)c1ccccc1	i
CCOc1ccccc1NC(=O)COC(=O)c1nn(C)c(=O)c2ccccc12	i
COC(=O)C1=C(C(=O)OC)SC(=C(Cl)C(=S)Nc2cccc(C)c2)S1	i
NCC(c1ccco1)N1CCCC1 (centres undefined)	i
C(=C\c1ccccc1)/C1=NO[C@@H]2[C@H]3CC[C@H](C3)[C@H]12	i
Cc1ccc(OCC(=O)N2CCN(c3ncccn3)CC2)cc1	i
COc1cccc(-c2cccc(CCOc3cnc4c(ccn4CC(=O)O)c3)c2)c1	32µM*
